# Measurements taken from article PMC7862700, “An all-to-all approach to the identification of sequence-specific readers for epigenetic DNA modifications on cytosine”.
# Columns and labels:
# Assay in all cases: DAPPL (digital affinity profiling via proximity ligation, sequencing); 10 mM Tris-HCl pH 7.5, 50 mM NaCl, 1 mM DTT, 4% glycerol, room temperature, 30 min; GST-TFs on glutathione beads, 16-mer random dsDNA library, 0.1% formaldehyde crosslink after washing; high values mean tight binding
# Conditions in all cases: protein: recombinant; tags: N-terminal GST; dsDNA, one strand shown
# FLI1 = biological target: T1, FLI1 (Homo sapiens, UniProt Q01543 1-452)
# T1 sequence: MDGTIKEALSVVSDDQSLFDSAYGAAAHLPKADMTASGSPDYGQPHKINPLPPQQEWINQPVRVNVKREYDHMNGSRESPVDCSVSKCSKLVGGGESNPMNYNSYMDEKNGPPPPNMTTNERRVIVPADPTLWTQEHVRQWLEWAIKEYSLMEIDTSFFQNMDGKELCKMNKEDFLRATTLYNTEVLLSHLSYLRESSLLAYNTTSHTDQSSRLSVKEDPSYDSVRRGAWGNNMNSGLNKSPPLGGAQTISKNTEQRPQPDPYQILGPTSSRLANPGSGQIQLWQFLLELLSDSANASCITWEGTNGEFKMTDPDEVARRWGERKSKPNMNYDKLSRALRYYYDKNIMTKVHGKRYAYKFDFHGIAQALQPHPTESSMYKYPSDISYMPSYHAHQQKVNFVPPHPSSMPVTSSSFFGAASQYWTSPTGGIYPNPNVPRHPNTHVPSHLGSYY
# Outline: (§1)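 Pools were built from human transcription factors expressed in yeast as GST fusions, captured on glutathione beads and DNA-barcoded, along with a tag-only sample. Incubation with 200 nmole of a 16-mer random double-stranded DNA library lasted 30 min at room temperature in Tris/NaCl/DTT/glycerol buffer, and was followed by washing, 0.1% formaldehyde crosslinking, proximity ligation, PCR amplification and Illumina NextSeq500 sequencing. Binding signal is the quotient of each hexamer's read frequency for a factor and its frequency for the tag-only sample.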
# ELK1 = biological target: T2, ELK1 (Homo sapiens, UniProt P19419 1-428)
# T2 sequence: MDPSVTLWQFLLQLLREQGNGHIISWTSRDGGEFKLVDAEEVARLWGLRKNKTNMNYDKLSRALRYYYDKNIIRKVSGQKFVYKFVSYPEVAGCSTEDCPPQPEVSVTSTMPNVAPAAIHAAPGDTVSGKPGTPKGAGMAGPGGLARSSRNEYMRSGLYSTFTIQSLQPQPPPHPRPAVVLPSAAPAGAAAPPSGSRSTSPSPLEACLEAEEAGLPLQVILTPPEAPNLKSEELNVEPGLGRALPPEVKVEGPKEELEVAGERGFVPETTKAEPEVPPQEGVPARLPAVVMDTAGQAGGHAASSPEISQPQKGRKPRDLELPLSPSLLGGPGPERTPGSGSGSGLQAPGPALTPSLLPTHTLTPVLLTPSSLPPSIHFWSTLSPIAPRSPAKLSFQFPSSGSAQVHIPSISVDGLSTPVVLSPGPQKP
# Outline: as §1
# GABPA = biological target: T3, GABPA (Homo sapiens, UniProt Q06546 1-454)
# T3 sequence: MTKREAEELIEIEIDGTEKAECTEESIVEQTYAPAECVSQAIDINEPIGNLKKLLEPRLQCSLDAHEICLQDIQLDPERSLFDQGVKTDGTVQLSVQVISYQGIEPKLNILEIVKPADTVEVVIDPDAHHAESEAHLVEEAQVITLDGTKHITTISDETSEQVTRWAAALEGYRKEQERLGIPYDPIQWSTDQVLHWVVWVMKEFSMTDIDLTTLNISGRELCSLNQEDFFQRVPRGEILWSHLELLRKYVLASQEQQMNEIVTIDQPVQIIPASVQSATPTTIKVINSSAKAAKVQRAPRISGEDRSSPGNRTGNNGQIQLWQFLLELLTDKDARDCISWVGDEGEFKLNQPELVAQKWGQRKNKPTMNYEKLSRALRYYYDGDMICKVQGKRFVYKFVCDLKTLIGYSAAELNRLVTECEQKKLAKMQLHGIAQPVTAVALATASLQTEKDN
# Outline: as §1
# ERG = biological target: T4, ERG (Homo sapiens, UniProt P11308 1-479)
# T4 sequence: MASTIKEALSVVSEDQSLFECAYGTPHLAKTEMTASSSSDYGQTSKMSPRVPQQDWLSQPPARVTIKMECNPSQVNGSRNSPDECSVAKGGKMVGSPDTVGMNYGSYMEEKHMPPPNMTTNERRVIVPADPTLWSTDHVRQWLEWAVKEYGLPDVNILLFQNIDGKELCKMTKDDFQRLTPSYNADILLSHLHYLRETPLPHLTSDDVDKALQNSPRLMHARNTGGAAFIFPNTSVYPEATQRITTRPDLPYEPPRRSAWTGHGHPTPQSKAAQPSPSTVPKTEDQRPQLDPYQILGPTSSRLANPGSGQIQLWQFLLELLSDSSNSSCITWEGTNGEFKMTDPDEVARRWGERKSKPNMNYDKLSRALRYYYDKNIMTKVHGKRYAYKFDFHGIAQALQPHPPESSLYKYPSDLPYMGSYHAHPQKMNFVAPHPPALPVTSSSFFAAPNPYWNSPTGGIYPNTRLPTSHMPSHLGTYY
# Outline: as §1
# ELF1 = ELF1 (Homo sapiens, UniProt P32519 1-619)
# ELF1, sequence (P32519 whole entry): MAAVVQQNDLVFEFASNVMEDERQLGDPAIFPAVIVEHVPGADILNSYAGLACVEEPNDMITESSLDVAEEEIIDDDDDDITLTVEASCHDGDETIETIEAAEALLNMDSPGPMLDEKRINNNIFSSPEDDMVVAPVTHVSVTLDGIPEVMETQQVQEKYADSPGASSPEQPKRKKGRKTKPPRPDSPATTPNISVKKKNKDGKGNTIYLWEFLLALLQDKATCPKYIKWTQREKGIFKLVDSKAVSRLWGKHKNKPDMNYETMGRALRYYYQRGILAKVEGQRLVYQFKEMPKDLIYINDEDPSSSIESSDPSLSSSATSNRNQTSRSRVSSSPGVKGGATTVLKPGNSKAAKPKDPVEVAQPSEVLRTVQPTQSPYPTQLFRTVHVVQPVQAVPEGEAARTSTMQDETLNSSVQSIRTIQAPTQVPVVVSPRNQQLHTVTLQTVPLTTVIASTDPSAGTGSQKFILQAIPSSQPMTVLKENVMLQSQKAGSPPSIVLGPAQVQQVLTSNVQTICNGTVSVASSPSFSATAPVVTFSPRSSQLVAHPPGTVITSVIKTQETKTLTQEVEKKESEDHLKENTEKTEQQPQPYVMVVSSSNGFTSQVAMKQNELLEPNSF
# Outline: as §1
# EHF = biological target: T5, EHF (Homo sapiens, UniProt Q9NZC4 1-300)
# T5 sequence: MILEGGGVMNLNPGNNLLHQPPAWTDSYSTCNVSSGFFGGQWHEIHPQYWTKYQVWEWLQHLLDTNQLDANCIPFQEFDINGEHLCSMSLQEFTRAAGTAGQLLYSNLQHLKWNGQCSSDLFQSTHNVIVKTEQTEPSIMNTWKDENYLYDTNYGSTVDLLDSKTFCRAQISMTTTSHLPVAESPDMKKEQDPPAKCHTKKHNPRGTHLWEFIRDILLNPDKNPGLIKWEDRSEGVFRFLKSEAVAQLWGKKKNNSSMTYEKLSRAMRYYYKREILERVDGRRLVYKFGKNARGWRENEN
# Outline: as §1
# SPI1 = SPI1 (Homo sapiens, UniProt P17947 1-270)
# Outline: as §1
# SPIB = SPIB (Homo sapiens, UniProt Q01892 1-262)
# SPIB, sequence (Q01892 whole entry): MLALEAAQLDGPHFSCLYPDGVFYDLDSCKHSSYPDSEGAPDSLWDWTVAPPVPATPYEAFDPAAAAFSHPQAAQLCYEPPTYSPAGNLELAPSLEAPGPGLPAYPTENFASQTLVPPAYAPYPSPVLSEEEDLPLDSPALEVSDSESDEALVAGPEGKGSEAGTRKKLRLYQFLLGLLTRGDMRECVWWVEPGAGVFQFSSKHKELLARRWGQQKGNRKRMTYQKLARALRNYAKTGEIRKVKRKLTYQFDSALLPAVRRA
# Outline: as §1
# ELK3 = biological target: T6, ELK3 (Homo sapiens, UniProt P41970 1-407)
# T6 sequence: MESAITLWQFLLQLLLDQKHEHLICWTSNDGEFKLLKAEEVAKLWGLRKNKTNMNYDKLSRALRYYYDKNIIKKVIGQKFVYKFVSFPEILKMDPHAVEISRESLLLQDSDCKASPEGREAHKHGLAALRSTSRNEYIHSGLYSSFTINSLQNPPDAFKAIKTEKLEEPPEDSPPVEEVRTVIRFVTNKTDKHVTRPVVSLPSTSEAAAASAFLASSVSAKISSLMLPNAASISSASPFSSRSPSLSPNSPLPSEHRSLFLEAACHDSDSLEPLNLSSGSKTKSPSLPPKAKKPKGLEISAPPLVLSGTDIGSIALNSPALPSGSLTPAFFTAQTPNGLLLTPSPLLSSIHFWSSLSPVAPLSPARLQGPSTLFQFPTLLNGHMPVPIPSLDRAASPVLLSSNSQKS
# Outline: as §1
sequence,measurement,setting,value
TCTGTT,binding signal,FLI1,"1.41 fold enrichment (6-mer frequency, TF over GST control)"
same,binding signal,ELK1,"1.47 fold enrichment (6-mer frequency, TF over GST control)"
same,binding signal,GABPA,"1.24 fold enrichment (6-mer frequency, TF over GST control)"
same,binding signal,ERG,"1.42 fold enrichment (6-mer frequency, TF over GST control)"
same,binding signal,ELF1,"1.42 fold enrichment (6-mer frequency, TF over GST control)"
same,binding signal,EHF,"1.45 fold enrichment (6-mer frequency, TF over GST control)"
same,binding signal,SPI1,"1.43 fold enrichment (6-mer frequency, TF over GST control)"
same,binding signal,SPIB,"1.33 fold enrichment (6-mer frequency, TF over GST control)"
same,binding signal,ELK3,"1.15 fold enrichment (6-mer frequency, TF over GST control)"
